Experimental data taken from the supplement of paper PMC8728848.
Only a selection was taken, and the strongest signals are over-represented in it overall.

Tests used:
Experiment in all cases: glycan array binding signal (z-score within array); higher = stronger binding
Details in all cases: glycan notation: IUPAC condensed, linker removed; mutation: R85A
[1] = molecular target: Fuc(a1-2)Gal(b1-3)GlcNAc(b1-2)Man(a1-3)[Fuc(a1-2)Gal(b1-3)GlcNAc(b1-2)Man(a1-6)]Man(b1-4)GlcNAc(b1-4)GlcNAc
Procedure, shortened: (§1)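 Glycan array data came from 3228 arrays in the Consortium for Functional Glycomics database, and only arrays with an available protein sequence were kept. Glycan names were put into IUPAC-condensed notation, and columns mapping to the same glycan were averaged. The binding signal is a within-array Z-score, averaged across arrays of one protein sequence run at different concentrations or buffers and across linkers. A negative Z-score can be read as non-binding.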

Fuc(a1-2)Gal6S(b1-4)Glc = molecular target: Fuc(a1-2)Gal6S(b1-4)Glc
Procedure, shortened: as §1

[2] = molecular target: Fuc(a1-2)[Gal(a1-3)]Gal(b1-3)GlcNAc(b1-2)Man(a1-3)[Fuc(a1-2)[Gal(a1-3)]Gal(b1-3)GlcNAc(b1-2)Man(a1-6)]Man(b1-4)GlcNAc(b1-4)GlcNAc
Procedure, shortened: as §1

[3] = molecular target: Fuc(a1-2)[Gal(a1-3)]Gal(b1-4)GlcNAc
Procedure, shortened: as §1

[4] = molecular target: Fuc(a1-3)[Gal(b1-4)]Glc6S
Procedure, shortened: as §1

[5] = molecular target: Fuc(a1-3)[Gal(b1-4)]GlcNAc(b1-3)Gal(b1-3)[Fuc(a1-4)]GlcNAc
Procedure, shortened: as §1

Gal(a1-3)Gal(b1-4)Glc = molecular target: Gal(a1-3)Gal(b1-4)Glc
Procedure, shortened: as §1

Gal(a1-4)Gal(b1-4)Glc = molecular target: Gal(a1-4)Gal(b1-4)Glc
Procedure, shortened: as §1

[6] = molecular target: Gal(b1-3)Gal(b1-4)GlcNAc(b1-2)Man(a1-3)[Gal(b1-3)Gal(b1-4)GlcNAc(b1-2)Man(a1-6)]Man(b1-4)GlcNAc(b1-4)GlcNAc
Procedure, shortened: as §1

[7] = molecular target: Gal(b1-3)GlcNAc(b1-2)Man(a1-3)[Gal(b1-3)GlcNAc(b1-2)Man(a1-6)]Man(b1-4)GlcNAc(b1-4)GlcNAc
Procedure, shortened: as §1

[8] = molecular target: Gal(b1-3)GlcNAc(b1-3)Gal(b1-4)GlcNAc(b1-6)[Gal(b1-3)GlcNAc(b1-3)]Gal(b1-4)Glc
Procedure, shortened: as §1

Gal3S(b1-3)GalNAc = molecular target: Gal3S(b1-3)GalNAc
Procedure, shortened: as §1

Gal3S(b1-3)GlcNAc = molecular target: Gal3S(b1-3)GlcNAc
Procedure, shortened: as §1

Gal3S(b1-4)Glc = molecular target: Gal3S(b1-4)Glc
Procedure, shortened: as §1

Gal3S(b1-4)Glc6S = molecular target: Gal3S(b1-4)Glc6S
Procedure, shortened: as §1

Gal3S(b1-4)GlcNAc6S = molecular target: Gal3S(b1-4)GlcNAc6S
Procedure, shortened: as §1

Gal4S6S(b1-4)GlcNAc = molecular target: Gal4S6S(b1-4)GlcNAc
Procedure, shortened: as §1

Gal6S(b1-4)Glc6S = molecular target: Gal6S(b1-4)Glc6S
Procedure, shortened: as §1

[9] = molecular target: GlcNAc(b1-2)Man(a1-3)[GlcNAc(b1-2)Man(a1-6)]Man(b1-4)GlcNAc(b1-4)GlcNAc
Procedure, shortened: as §1

[10] = molecular target: GlcNAc(b1-3)Gal(b1-4)GlcNAc(b1-3)Gal(b1-4)GlcNAc
Procedure, shortened: as §1

Neu5Ac(a2-3)Gal(b1-4)Glc = molecular target: Neu5Ac(a2-3)Gal(b1-4)Glc
Procedure, shortened: as §1

Neu5Ac(a2-3)GalNAc = molecular target: Neu5Ac(a2-3)GalNAc
Procedure, shortened: as §1

[11] = molecular target: Neu5Ac(a2-6)Gal(b1-4)GlcNAc(b1-3)GalNAc
Procedure, shortened: as §1

Neu5Ac(a2-8)Neu5Ac = molecular target: Neu5Ac(a2-8)Neu5Ac
Procedure, shortened: as §1

B1: rAAL (Agrocybe aegerita), Q6WY08 (protein)
chain: MQGVNIYNISAGTSVDLAAPVTTGDIVTFFSSALNLNAGAGNPNNTTLNLFAENGAYLLHIAFRLQENVIIFNSRQPDGPWLVEQAVSDVANQFAGIDGKAMVTVFDHGDKYQVVINEKTVIQYTKQISGLTLSLSYNATEETSIFSTVVEAVTYTGLALEHHHHHH
[1]
  glycan array binding signal (z-score): -0.123
Fuc(a1-2)Gal6S(b1-4)Glc
  glycan array binding signal (z-score): -0.131
[2]
  glycan array binding signal (z-score): -0.093
[3]
  glycan array binding signal (z-score): -0.127
[4]
  glycan array binding signal (z-score): -0.13
[5]
  glycan array binding signal (z-score): -0.132
Gal(a1-3)Gal(b1-4)Glc
  glycan array binding signal (z-score): 1.02
Gal(a1-4)Gal(b1-4)Glc
  glycan array binding signal (z-score): -0.133
[6]
  glycan array binding signal (z-score): 9.2
[7]
  glycan array binding signal (z-score): -0.072
[8]
  glycan array binding signal (z-score): 0.051
Gal3S(b1-3)GalNAc
  glycan array binding signal (z-score): 14.6
Gal3S(b1-3)GlcNAc
  glycan array binding signal (z-score): 3.42
Gal3S(b1-4)Glc
  glycan array binding signal (z-score): 3.77
Gal3S(b1-4)Glc6S
  glycan array binding signal (z-score): 4.38
Gal3S(b1-4)GlcNAc6S
  glycan array binding signal (z-score): 0.209
Gal4S6S(b1-4)GlcNAc
  glycan array binding signal (z-score): -0.136
Gal6S(b1-4)Glc6S
  glycan array binding signal (z-score): -0.121
[9]
  glycan array binding signal (z-score): -0.127
[10]
  glycan array binding signal (z-score): -0.136
Neu5Ac(a2-3)Gal(b1-4)Glc
  glycan array binding signal (z-score): 0.216
Neu5Ac(a2-3)GalNAc
  glycan array binding signal (z-score): -0.131
[11]
  glycan array binding signal (z-score): 1.17
Neu5Ac(a2-8)Neu5Ac
  glycan array binding signal (z-score): -0.125
